# Measurements reported in PubChem BioAssay (NCATS).
# Several values for one entry are separate records, joined by “and”; a condition that tells them apart may be missing. Equal values may be shown once. Inconclusive results are not listed. Entries that show only a call come without a potency. Activity calls are given as the source filed them. Unless noted, the call rests on the fitted dose curve; in most records, active means well fitted curve in the direction sought with a large enough effect; inconclusive means small, poorly fitted or top-dose-only effect, or another doubt; inactive means no such curve, though single readings can be large; an effect the other way counts as inactive or inconclusive.
# How the values were obtained:
# [1] = Validation of Assay for Modulators of Lamin A Splicing (AID 1459; active means well fitted curve in the direction sought with a large enough effect in the signal ratio; the % refers to the signal ratio;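 further: cells exposed to compound for two days before reading; ratio rise marks activators and ratio drop marks inhibitors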)
# Procedure, shortened: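 HeLa S3 lamin A-EGFP/DsRed2 stable clone, 600 cells/well, Opti-MEM 2% FBS; compounds by pin tool; 48 hrs, 37 °C/5% CO2; Acumen 488 nm scan, objects 10-100 um; GFP/RFP intensity ratio.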
# [2] = qHTS Assay for Lipid Storage Modulators (AID 1519; calls by dose curve); settings: Drosophila S3 cells, BODIPY lipid droplet/cell ratio, laser cytometry, cells loaded with oleic acid; for activity change, negative = inhibition: at 57.5 µM (top of the series)
# Procedure, shortened: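 Cells seeded at 5,000 per well were treated with compounds over a concentration series and loaded with oleic acid (400 uM, as added). Lipid droplet fluorescence (488 nm excitation, 500-530 nm channel) was read by laser-scanning cytometry and normalized to 20 uM Triacsin C.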
# [3] = biological target: DNA repair nuclease/redox regulator APEX1 (Homo sapiens) (UniProt P27695); assay: qHTS Validation Assay for Inhibitors of the Human Apurinic/apyrimidinic Endonuclease 1 (APE1) (AID 1705;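 further: TAMRA fluorescence gain over two minutes as APE1 cuts a quenched THF abasic duplex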)
# DNA repair nuclease/redox regulator APEX1 (Homo sapiens), sequence (P27695 whole entry, looked up): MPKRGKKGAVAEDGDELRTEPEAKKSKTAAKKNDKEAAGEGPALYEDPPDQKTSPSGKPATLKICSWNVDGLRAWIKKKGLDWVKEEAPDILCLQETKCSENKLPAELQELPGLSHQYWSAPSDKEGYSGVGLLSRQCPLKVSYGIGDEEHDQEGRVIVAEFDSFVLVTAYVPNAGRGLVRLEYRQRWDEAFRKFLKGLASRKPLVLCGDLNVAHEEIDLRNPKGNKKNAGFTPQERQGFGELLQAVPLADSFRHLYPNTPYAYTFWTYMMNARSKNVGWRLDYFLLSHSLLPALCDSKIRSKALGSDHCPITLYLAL
# Procedure, shortened: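 qHTS, 1536-well. APE1 + cpd 15 min RT → 50 nM TAMRA/BHQ-2 THF-abasic dsDNA substrate → kinetic fluorescence, 3 reads/60 s; delta(read3−read1) = reaction progress. No-enzyme buffer = negative control.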
# [4] = Counterscreen for APE1 Inhibitors: Fluorescent Dye Displacement Validation Assay (AID 1707); further: potency means the concentration at half of the fitted maximal effect
# Procedure, shortened: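 Compounds are scored by their ability to displace Thiazole Orange (250 nM) from a 50 nM TAMRA-tagged duplex bearing a tetrahydrofuran abasic site. Buffer is 50 mM Tris-HCl pH7.5, 50mM NaCl, 2 mM MgCl2, 0.01% Tween-20.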
# [5] = biological target: Endonuclease 4 (Escherichia coli (strain K12)) (UniProt P0A6C1); assay: Counterscreen for APE1 Inhibitors: qHTS Validation Assay for Inhibitors of Endonuclease IV (AID 1708); further: potency means the concentration at half of the fitted maximal effect
# Procedure, shortened: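 qHTS concentration-response format; LOPAC1280 tested under APE1-screen conditions. 2 nM enzyme, 15 min compound preincubation at RT, then 50 nM TAMRA/BHQ-2 abasic substrate; kinetic fluorescence read, three reads at 60 s intervals.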
# [6] = qHTS for differential inhibitors of proliferation of Plasmodium falciparum line 7G8 (AID 1815);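 further: parasite growth measured after three days of incubation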; further: potency means the concentration at half of the fitted maximal effect
# [7] = qHTS for differential inhibitors of proliferation of Plasmodium falciparum line GB4 (AID 1816); settings: Potency: Plasmodium falciparum GB4 proliferation inhibition;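 further: parasite growth measured after 72 h incubation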; further: potency means the concentration at half of the fitted maximal effect
# [8] = qHTS for differential inhibitors of proliferation of Plasmodium falciparum line 3D7 (AID 1876); further: potency means the concentration at half of the fitted maximal effect
# [9] = qHTS for differential inhibitors of proliferation of Plasmodium falciparum line D10 (AID 1877);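 further: parasites grown with compound for 72 h before DNA staining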; further: potency means the concentration at half of the fitted maximal effect
# [10] = qHTS for differential inhibitors of proliferation of Plasmodium falciparum line Dd2 (AID 1882); settings: Potency: Plasmodium falciparum Dd2 proliferation inhibition; further: nearly all actives have a fitted effect of over 65% in size; further: potency means the concentration at half of the fitted maximal effect
# Procedure, shortened: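 Dd2-infected erythrocytes (0.3% parasitemia, 2.5% hematocrit final) incubated with compound 72 h at 37 C, 5% CO2; lysed with saponin/Triton buffer containing SYBR Green I, incubated overnight in the dark, then read by fluorescence (485/535 nm). Normalized to 0.29 uM artemisinin and DMSO.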
# [11] = qHTS for differential inhibitors of proliferation of Plasmodium falciparum line W2 (AID 1883); settings: Potency: Plasmodium falciparum W2 proliferation inhibition;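 further: parasites grown with compound for 72 h before lysis and staining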; further: potency means the concentration at half of the fitted maximal effect
# [12] = qHTS for differential inhibitors of proliferation of Plasmodium falciparum line HB3 (AID 1886); settings: Potency: Plasmodium falciparum HB3 proliferation inhibition;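 further: parasites grown with compound for 72 h before SYBR Green readout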; further: potency means the concentration at half of the fitted maximal effect
# [13] = qHTS Assay for Modulators of Human Peripheral Myelin Protein 22 (PMP22) Expression/Activity (AID 1967; active means well fitted curve in the direction sought with a large enough effect in the signal ratio; the % refers to the signal ratio)
# Procedure, shortened: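 Luminescence ratio of Pmp22 promoter-driven green luciferase to EF-alpha-driven red luciferase, in engineered mouse MSC80 Schwann cells, served as read-out. Compounds were incubated 24h; untreated cells defined 0% Activity; curves were classified by r2, magnitude and activity.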
# [14] = biological target: ATP-dependent DNA helicase Q1 (Homo sapiens) (UniProt P46063); assay: qHTS Validation Assay for Inhibitors of RecQ-Like Dna Helicase 1 (RECQ1) (AID 2353); further: potency means the concentration at half of the fitted maximal effect
# ATP-dependent DNA helicase Q1 (Homo sapiens), sequence (P46063 whole entry, looked up): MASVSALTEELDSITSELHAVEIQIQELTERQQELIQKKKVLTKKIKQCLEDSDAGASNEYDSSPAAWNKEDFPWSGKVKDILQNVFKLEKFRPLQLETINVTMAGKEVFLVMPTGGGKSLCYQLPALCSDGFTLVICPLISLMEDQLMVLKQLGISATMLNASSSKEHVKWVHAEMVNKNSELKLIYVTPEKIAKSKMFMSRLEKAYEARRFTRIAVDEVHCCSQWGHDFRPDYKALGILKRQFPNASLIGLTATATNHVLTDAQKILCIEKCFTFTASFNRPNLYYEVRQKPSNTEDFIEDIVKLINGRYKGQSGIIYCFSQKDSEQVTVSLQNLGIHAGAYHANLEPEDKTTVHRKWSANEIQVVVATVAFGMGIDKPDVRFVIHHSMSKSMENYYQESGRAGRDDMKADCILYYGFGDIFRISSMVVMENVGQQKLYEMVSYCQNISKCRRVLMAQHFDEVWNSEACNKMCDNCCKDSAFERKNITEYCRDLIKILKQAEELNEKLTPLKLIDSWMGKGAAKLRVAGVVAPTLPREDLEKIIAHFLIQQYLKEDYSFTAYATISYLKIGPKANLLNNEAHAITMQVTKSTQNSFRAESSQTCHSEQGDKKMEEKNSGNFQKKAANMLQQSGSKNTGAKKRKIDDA
# Procedure, shortened: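 50 nM RECQ1T1 preincubated 15 min with compound in Tris pH 8.0 buffer with MgCl2, DTT, Tween-20 and 2.5 ug/ml poly(dI-dC); started with 200 nM TAMRA/BHQ-2 forked duplex and 2 mM ATP. Unwinding read as fluorescence (525/598 nm), two reads 2 h apart.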
# [15] = biological target: alpha-glucosidase (Oryza sativa, rice) (UniProt Q653V4); assay: Counterscreen for Glucocerebrosidase Inhibitors: qHTS Assay for Rice alpha-Glucosidase at pH 5.0 (AID 997)
# Procedure, shortened: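 Rice alpha-glucosidase (4 nM final) with 400 uM 4-methylumbelliferyl-alpha-D-glucopyranoside in citrate buffer pH 5.0, 20 min at room temperature, stopped at pH 10; fluorescence 365/440 nm, compounds 0.7 nM–77 uM, AC50 from Hill fits.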
# [16] = biological target: Ferritin light chain (Equus caballus) (UniProt P02791); assay: qHTS Validation Assay for Identification of Novel General Anesthetics (AID 2323)
# Ferritin light chain (Equus caballus), sequence (P02791 2-175 limits assumed): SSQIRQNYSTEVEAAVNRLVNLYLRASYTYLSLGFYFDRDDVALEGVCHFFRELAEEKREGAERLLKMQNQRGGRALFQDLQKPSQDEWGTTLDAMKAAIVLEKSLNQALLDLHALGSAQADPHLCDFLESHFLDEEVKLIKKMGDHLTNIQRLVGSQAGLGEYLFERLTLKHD
# Procedure, shortened: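 Fluorescence at 535 nm (excitation 380 nm) reported loss of 1-AMA binding to horse-spleen apoferritin (10 uM) in PBS with 50% saturated 1-aminoanthracene, after 10 min room-temperature incubation with compound; values from Hill fits of normalized response.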
# [17] = biological target: RecQ-like DNA helicase BLM (Homo sapiens) (UniProt P54132); assay: qHTS Validation Assay for Inhibitors of Bloom's syndrome helicase (BLM) (AID 2364); further: potency means the concentration at half of the fitted maximal effect
# RecQ-like DNA helicase BLM (Homo sapiens), sequence (P54132 whole entry, looked up): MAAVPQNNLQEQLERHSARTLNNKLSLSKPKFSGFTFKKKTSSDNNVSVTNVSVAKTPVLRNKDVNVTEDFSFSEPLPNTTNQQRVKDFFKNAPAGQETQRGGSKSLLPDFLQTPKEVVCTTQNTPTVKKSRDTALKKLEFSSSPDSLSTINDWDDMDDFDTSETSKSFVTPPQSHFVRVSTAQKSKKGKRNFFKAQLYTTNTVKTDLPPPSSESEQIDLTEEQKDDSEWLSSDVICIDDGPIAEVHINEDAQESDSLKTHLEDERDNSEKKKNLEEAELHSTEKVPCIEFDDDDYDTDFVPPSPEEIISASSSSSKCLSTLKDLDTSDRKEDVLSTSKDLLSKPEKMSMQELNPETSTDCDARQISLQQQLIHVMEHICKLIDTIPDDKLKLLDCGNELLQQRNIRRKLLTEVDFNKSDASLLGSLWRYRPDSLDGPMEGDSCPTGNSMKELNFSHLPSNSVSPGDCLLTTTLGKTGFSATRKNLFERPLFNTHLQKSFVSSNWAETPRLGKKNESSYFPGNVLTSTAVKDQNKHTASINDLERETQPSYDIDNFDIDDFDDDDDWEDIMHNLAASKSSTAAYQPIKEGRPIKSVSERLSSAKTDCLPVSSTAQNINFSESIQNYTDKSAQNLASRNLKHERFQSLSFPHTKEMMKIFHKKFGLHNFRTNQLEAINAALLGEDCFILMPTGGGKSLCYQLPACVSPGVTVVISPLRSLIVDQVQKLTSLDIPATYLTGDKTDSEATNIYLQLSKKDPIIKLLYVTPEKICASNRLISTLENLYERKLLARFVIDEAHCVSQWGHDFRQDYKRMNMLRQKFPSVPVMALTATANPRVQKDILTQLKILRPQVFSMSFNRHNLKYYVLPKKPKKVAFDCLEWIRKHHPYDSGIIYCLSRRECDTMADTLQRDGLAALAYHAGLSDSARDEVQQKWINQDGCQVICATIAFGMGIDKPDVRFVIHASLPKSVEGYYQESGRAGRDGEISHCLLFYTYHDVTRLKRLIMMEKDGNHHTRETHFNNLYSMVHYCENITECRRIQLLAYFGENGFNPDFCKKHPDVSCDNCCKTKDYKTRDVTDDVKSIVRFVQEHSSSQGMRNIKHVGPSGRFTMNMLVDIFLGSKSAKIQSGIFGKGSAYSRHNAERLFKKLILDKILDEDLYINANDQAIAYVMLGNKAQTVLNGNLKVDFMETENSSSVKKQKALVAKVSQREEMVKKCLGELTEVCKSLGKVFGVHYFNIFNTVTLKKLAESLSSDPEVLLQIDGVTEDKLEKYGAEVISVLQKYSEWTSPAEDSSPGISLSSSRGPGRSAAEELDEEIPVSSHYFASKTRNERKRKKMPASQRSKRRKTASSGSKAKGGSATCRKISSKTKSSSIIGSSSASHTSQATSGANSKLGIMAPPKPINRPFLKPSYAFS
# Procedure, shortened: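 Forked 20-bp duplex substrate (200 nM, TAMRA/BHQ-2) plus 2 mM ATP added after 15 min compound preincubation with 50 nM enzyme, pH 8.0, poly(dI-dC) 2.5 ug/ml. Strand separation followed by fluorescence (525/598 nm) over 2 h, normalized to enzyme-free and DMSO controls.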
# [18] = measured here: cell count channel max response
# [19] = measured here: lipid channel max response
Structure (SMILES),outcome [1],"activity change, negative = inhibition [2]","max response [2, 18]","max response [2, 19]",Potency [3],Potency [4],Potency [5],Potency [6],Potency [7],Potency [8],Potency [9],Potency [10],Potency [11],Potency [12],outcome [13],Potency [14],outcome [15],Potency [16],Potency [17]
NC1CONC1=O (stereo not drawn),inactive,9.95% (inactive) and 0.344% (inactive),9.83% and -1.76%,24% and -1.09%,inactive,inactive,inactive,inactive,inactive,inactive,inactive,inactive,inactive,inactive,inactive,inactive,–,–,–
O=c1[nH]ccc2c(O)cccc12,inactive,1.52% (inactive),-28%,-29.5%,inactive,inactive,inactive,inactive,inactive,inactive,inactive,inactive,inactive,inactive,–,inactive,inactive,inactive,–
CC(C)Cn1c(=O)n(C)c(=O)c2[nH]cnc21,inactive,2.93% (inactive),8.14%,8.87%,inactive,inactive,inactive,inactive,inactive,inactive,inactive,inactive,inactive,inactive,inactive,inactive,inactive,–,inactive
O=C(O)C1CCCNC1 (stereo not drawn),inactive,0.3% (inactive),0.529%,0.762%,inactive,inactive,inactive,inactive,inactive,inactive,inactive,inactive,–,inactive,inactive,–,–,inactive,inactive
CCN(CC)CCCCCCCCOC(=O)c1cc(OC)c(OC)c(OC)c1,inactive,0.792% (inactive),8.64%,11.3%,inactive,inactive,inactive,7.08 µM (active),–,5.62 µM (active),–,8.91 µM (active),3.55 µM (active),–,–,inactive,inactive,inactive,inactive
CCCCCC(O)CCCC(=O)O (stereo not drawn),inactive,0.833% (inactive),-25.3%,-24.6%,inactive,inactive,inactive,inactive,inactive,inactive,inactive,inactive,inactive,inactive,inactive,–,–,inactive,inactive
C[C@@H](NCCc1ccc(O)cc1)[C@@H](O)c1ccc(O)cc1,inactive,1.71% (inactive),-16.7%,-23.8%,inactive,inactive,inactive,inactive,inactive,inactive,inactive,inactive,inactive,inactive,inactive,inactive,–,inactive,inactive
CCC(=O)N1CCN(C(=O)c2ccccc2)CC1,inactive,0.685% (inactive),-9.69%,-7.51%,inactive,inactive,–,–,–,–,–,–,–,–,inactive,–,inactive,inactive,–
CC(=O)NNC(=O)N1Cc2ccccc2Oc2ccc(Cl)cc21,inactive,3.63% (inactive) and -0.28% (inactive),-1.09% and 39.5%,4.04% and 30.3%,inactive,inactive,–,–,inactive,inactive,inactive,inactive,inactive,inactive,–,inactive,inactive,inactive,inactive
NS(=O)(=O)c1cccc2c1c([N+](=O)[O-])cc1nc(O)c(O)nc12,inactive,-1.05% (inactive) and 1.23% (inactive),-22.6% and 10.1%,-22.6% and 7.26%,inactive,inactive,inactive,–,–,inactive,inactive,inactive,11.2 µM (active),inactive,inactive,–,inactive,inactive,–
CC(C)C[C@H](NC(=O)C1OC1C(=O)O)C(=O)NCCCCN=C(N)N (stereo partly drawn),inactive,–,–,–,inactive,inactive,inactive,4.47 µM (active),3.16 µM (active),2.51 µM (active),3.55 µM (active),6.31 µM (active),2.51 µM (active),2.51 µM (active),inactive,inactive,–,inactive,–
Cc1nc(N=Nc2cc(S(=O)(=O)O)c3cc([N+](=O)[O-])cc(S(=O)(=O)O)c3c2)c(COP(=O)(O)O)c(C=O)c1O,inactive,-4.26% (inactive),6.63%,4.35%,–,10 µM (active),15.8 µM (active),–,–,inactive,–,inactive,inactive,–,inactive,11.2 µM (active),inactive,–,inactive
O=C(O)C1=CC(=C(c2ccc(O)c(C(=O)O)c2)c2ccc(O)c(C(=O)O)c2)C=CC1=O,inactive,3.23% (inactive) and 0.986% (inactive),16.1% and 56.8%,22% and 58.3%,–,inactive,0.708 µM (active),–,–,–,–,inactive,–,–,–,–,inactive,inactive,0.794 µM (active)
O=C(O)/C=C/c1cnc[nH]1,inactive,–,–,–,inactive,inactive,inactive,inactive,inactive,inactive,inactive,inactive,inactive,inactive,inactive,inactive,–,inactive,–
COc1cc(CC(=O)O)ccc1O,inactive,-0.731% (inactive),56.6%,57.3%,–,inactive,inactive,inactive,inactive,inactive,inactive,–,inactive,inactive,inactive,inactive,inactive,–,inactive
Nc1ncnc2c1ncn2C1CCCO1 (stereo not drawn),inactive,-1.26% (inactive),24.9%,22.8%,–,inactive,inactive,inactive,inactive,inactive,inactive,inactive,–,inactive,–,inactive,–,inactive,–
